Results as given in ChEMBL document CHEMBL1157539, “Thousands of chemical starting points for antimalarial lead identification” (Nature, 2010).

The compounds below were run on Plasmodium falciparum (assay: GSK_TCMDC: Inhibition of Plasmodium falciparum 3D7 in whole red blood cells, using parasite LDH activity as an index of growth. Test compounds present at 2uM).
Type: functional

| SMILES | Inhibition [%] |
| --- | --- |
| O=C(NC1CCCCC1)N(Cc1cccc(-c2ccc(CNCc3ccc4c(c3)OCO4)cc2)c1)C1CCN(Cc2ccccc2)CC1.O=C(O)C(F)(F)F | 92 |
| CCn1c(-c2nonc2N)nc2cnc(Oc3cccc(NC(=O)c4ccc(OCCN5CCCCC5)cc4)c3)cc21 | 98 |
| O=C(Nc1cccc(-c2cccc(-c3nc4ccccc4[nH]3)c2)c1)Nc1ccc(F)c(F)c1F | 98 |
| COc1ccc(-c2ccc(NC(=O)c3cccc(Cl)c3)cc2)cc1CNC(C)C.O=C(O)C(F)(F)F | 100 |
| Cl.O=C(Nc1ccc2nccc(N3CCN4CCC[C@H]4C3)c2c1)c1ccc(Cl)c(Cl)c1 | 100 |
| Cc1[nH]c(C)c(-c2ccc(OCc3ccc(F)cc3)cc2)c(=O)c1Br | 98 |
| Cc1cc(Nc2cccc(C#N)c2)nc(Nc2ccccc2C)n1 | 95 |
| Cl.Clc1ccc2c(NCCCCCCCCNc3ccnc4cc(Cl)ccc34)ccnc2c1 | 99 |
| Cc1[nH]c(C)c(-c2ccc(-c3ccccc3F)nc2)c(=O)c1Cl | 97 |
| O=C(Nc1cccc(CN2CCN(C(=O)c3cccc(F)c3)CC2)c1)c1cccs1.O=C(O)C(F)(F)F | 95 |
| CC(C)(C)c1ccc(NC(=O)c2ccc(CN3CCCN(Cc4cccc(Cl)c4)CC3)cc2)cc1.O=C(O)C(F)(F)F | 96 |
| O=C(/C=C/c1ccc(Cl)c(Cl)c1)N1CCC(CCCN2CCC(c3c[nH]c4ccc(O)cc34)CC2)CC1 | 100 |
| Cc1cccc2nc(-c3cccc(-c4cccc(C(=O)NCCc5cn(C)cn5)c4)c3)[nH]c12 | 100 |
| CC(C)Cc1cnc2nc(N)nc(N)c2c1.Cl | 98 |
| Cl.Oc1ccc(CCNc2nc(NCCCOc3ccccc3-c3ccc(C(F)(F)F)cc3)nc(N3CCNCC3)n2)cc1 | 100 |
| COc1cc(NCCCNC(=O)c2cc3c(Cl)cc(Cl)cc3[nH]2)nc2ccccc12 | 100 |
| Cc1cccc(C=NN=c2cc(C)[nH]c3ccc(F)cc23)n1 | 95 |
| Cl.N#Cc1ccc2c(c1)CCN(CCC1CCC(NC(=O)c3cc4ccc(Br)cc4[nH]3)CC1)C2 (stereo not given) | 100 |
| Cc1cc(-c2nc3ccc(C(=O)NCc4ccccc4)cc3n2C2CCN(C(=O)c3ccc(-c4ccccc4)cc3)CC2)ccn1 | 95 |
| O=C(Nc1cccc(-c2cccc(-c3nc4cc(C(F)(F)F)ccc4[nH]3)c2)c1)c1ccoc1 | 99 |

| SMILES | Inhibition [%] |
| --- | --- |
| COc1cc(NC(=O)c2cc([N+](=O)[O-])ccc2NC(=O)CNC2CCCCC2C)cc(OC)c1 (stereo not given) | 87 |
| CCCc1cc(Cc2cnc(N)nc2N)cc(CCC)c1OCCCCC(=O)O | 95 |
| Cc1cc(C=C(P(=O)(OC(C)C)OC(C)C)P(=O)(OC(C)C)OC(C)C)c2ccccc2c1O | 85 |
| NCCCCNc1cc(-c2ccnc(Nc3cccc(Cl)c3)n2)ccn1 | 94 |
| COc1cc2nc(N3CCC(CNC(=O)c4cccc5cccnc45)CC3)nc(N)c2cc1OC | 99 |
| N=C(/N=C(/NCCCCCCN/C(=N\C(=N)Nc1ccc(Cl)cc1)N1CCCCC1)N1CCCCC1)Nc1ccc(Cl)cc1 | 100 |
| COc1ccc2c(N/N=C/c3cccc([N+](=O)[O-])c3)ccnc2c1 | 100 |
| CCCCOc1c(CCNCCCCNCCc2cc(F)c3ccccc3c2OCCCC)cc(F)c2ccccc12.CS(=O)(=O)O | 96 |
| Cl.Oc1ccc(Nc2nc(NCC3CCCO3)c3ccccc3n2)cc1 (stereo not given) | 100 |
| CN1CCN(c2ccnc3ccc(NC(=O)Nc4cccc5ccccc45)cc23)CC1 | 100 |
| O=C(Nc1cccc(CN2CCCN(Cc3ccc(O)cc3)CC2)c1)c1ccc(Cl)c(Cl)c1.O=C(O)C(F)(F)F | 100 |
| CC(=O)Nc1ccc(OCCN(Cc2ccccc2OC(F)(F)F)c2ccc(C(F)(F)F)c(C#N)c2)c(Cl)c1 | 96 |
| O=C(Nc1ccc(C(F)(F)F)cc1)Nc1cccc([N+](=O)[O-])c1 | 100 |
| COc1ccc(CNC2CCN(C)CC2)cc1-c1ccc(S(=O)(=O)NCc2ccccc2)s1.O=C(O)C(F)(F)F | 100 |
| COCCn1c(C)nc2ccccc2c1=O | 89 |
| COc1ccc(CCN2CCC(NCc3cccc(N(C)C)c3)CC2)cc1 | 98 |
| CCCN(CCC)CCCN(CCCN(CCC)CCC)c1cc(C)nc(Nc2ccc(Cl)cc2)n1.Cl | 100 |
| CCOC(=O)c1sc(C(C)Nc2ccccc2)nc1-c1ccccc1 (stereo not given) | 95 |
| CCc1cccc(-n2c(=O)c3cccnc3n2CC(=O)NC2CCCC2)c1 | 94 |
| COc1ccccc1N(C)CCNc1cc(C)nc(Nc2ccccc2)n1 | 96 |

Each compound was assayed on Plasmodium falciparum (assay: GSK_TCMDC: Inhibition of Plasmodium falciparum Dd2 in whole red blood cells, using parasite LDH activity as an index of growth. Test compounds present at 2uM).
Type: functional

| SMILES | Inhibition [%] |
| --- | --- |
| O=C(NC1CCCCC1)N(Cc1cccc(-c2ccc(CNCc3ccc4c(c3)OCO4)cc2)c1)C1CCN(Cc2ccccc2)CC1.O=C(O)C(F)(F)F | 59 |
| CCn1c(-c2nonc2N)nc2cnc(Oc3cccc(NC(=O)c4ccc(OCCN5CCCCC5)cc4)c3)cc21 | 7 |
| O=C(Nc1cccc(-c2cccc(-c3nc4ccccc4[nH]3)c2)c1)Nc1ccc(F)c(F)c1F | 95 |
| COc1ccc(-c2ccc(NC(=O)c3cccc(Cl)c3)cc2)cc1CNC(C)C.O=C(O)C(F)(F)F | 88 |
| Cl.O=C(Nc1ccc2nccc(N3CCN4CCC[C@H]4C3)c2c1)c1ccc(Cl)c(Cl)c1 | 98 |
| Cc1[nH]c(C)c(-c2ccc(OCc3ccc(F)cc3)cc2)c(=O)c1Br | 97 |
| Cc1cc(Nc2cccc(C#N)c2)nc(Nc2ccccc2C)n1 | 46 |
| Cl.Clc1ccc2c(NCCCCCCCCNc3ccnc4cc(Cl)ccc34)ccnc2c1 | 96 |
| Cc1[nH]c(C)c(-c2ccc(-c3ccccc3F)nc2)c(=O)c1Cl | 97 |
| O=C(Nc1cccc(CN2CCN(C(=O)c3cccc(F)c3)CC2)c1)c1cccs1.O=C(O)C(F)(F)F | 95 |
| CC(C)(C)c1ccc(NC(=O)c2ccc(CN3CCCN(Cc4cccc(Cl)c4)CC3)cc2)cc1.O=C(O)C(F)(F)F | 7 |
| O=C(/C=C/c1ccc(Cl)c(Cl)c1)N1CCC(CCCN2CCC(c3c[nH]c4ccc(O)cc34)CC2)CC1 | 99 |
| Cc1cccc2nc(-c3cccc(-c4cccc(C(=O)NCCc5cn(C)cn5)c4)c3)[nH]c12 | 78 |
| CC(C)Cc1cnc2nc(N)nc(N)c2c1.Cl | 0 |
| Cl.Oc1ccc(CCNc2nc(NCCCOc3ccccc3-c3ccc(C(F)(F)F)cc3)nc(N3CCNCC3)n2)cc1 | 49 |
| COc1cc(NCCCNC(=O)c2cc3c(Cl)cc(Cl)cc3[nH]2)nc2ccccc12 | 100 |
| Cc1cccc(C=NN=c2cc(C)[nH]c3ccc(F)cc23)n1 | 45 |
| Cl.N#Cc1ccc2c(c1)CCN(CCC1CCC(NC(=O)c3cc4ccc(Br)cc4[nH]3)CC1)C2 (stereo not given) | 17 |
| Cc1cc(-c2nc3ccc(C(=O)NCc4ccccc4)cc3n2C2CCN(C(=O)c3ccc(-c4ccccc4)cc3)CC2)ccn1 | 97 |
| O=C(Nc1cccc(-c2cccc(-c3nc4cc(C(F)(F)F)ccc4[nH]3)c2)c1)c1ccoc1 | 61 |

| SMILES | Inhibition [%] |
| --- | --- |
| COc1cc(NC(=O)c2cc([N+](=O)[O-])ccc2NC(=O)CNC2CCCCC2C)cc(OC)c1 (stereo not given) | 78 |
| CCCc1cc(Cc2cnc(N)nc2N)cc(CCC)c1OCCCCC(=O)O | 23 |
| Cc1cc(C=C(P(=O)(OC(C)C)OC(C)C)P(=O)(OC(C)C)OC(C)C)c2ccccc2c1O | 54 |
| NCCCCNc1cc(-c2ccnc(Nc3cccc(Cl)c3)n2)ccn1 | 91 |
| COc1cc2nc(N3CCC(CNC(=O)c4cccc5cccnc45)CC3)nc(N)c2cc1OC | 33 |
| N=C(/N=C(/NCCCCCCN/C(=N\C(=N)Nc1ccc(Cl)cc1)N1CCCCC1)N1CCCCC1)Nc1ccc(Cl)cc1 | 98 |
| COc1ccc2c(N/N=C/c3cccc([N+](=O)[O-])c3)ccnc2c1 | 99 |
| CCCCOc1c(CCNCCCCNCCc2cc(F)c3ccccc3c2OCCCC)cc(F)c2ccccc12.CS(=O)(=O)O | 78 |
| Cl.Oc1ccc(Nc2nc(NCC3CCCO3)c3ccccc3n2)cc1 (stereo not given) | 57 |
| CN1CCN(c2ccnc3ccc(NC(=O)Nc4cccc5ccccc45)cc23)CC1 | 96 |
| O=C(Nc1cccc(CN2CCCN(Cc3ccc(O)cc3)CC2)c1)c1ccc(Cl)c(Cl)c1.O=C(O)C(F)(F)F | 81 |
| CC(=O)Nc1ccc(OCCN(Cc2ccccc2OC(F)(F)F)c2ccc(C(F)(F)F)c(C#N)c2)c(Cl)c1 | 96 |
| O=C(Nc1ccc(C(F)(F)F)cc1)Nc1cccc([N+](=O)[O-])c1 | 98 |
| COc1ccc(CNC2CCN(C)CC2)cc1-c1ccc(S(=O)(=O)NCc2ccccc2)s1.O=C(O)C(F)(F)F | 100 |
| COCCn1c(C)nc2ccccc2c1=O | 67 |
| COc1ccc(CCN2CCC(NCc3cccc(N(C)C)c3)CC2)cc1 | 7 |
| CCCN(CCC)CCCN(CCCN(CCC)CCC)c1cc(C)nc(Nc2ccc(Cl)cc2)n1.Cl | 100 |
| CCOC(=O)c1sc(C(C)Nc2ccccc2)nc1-c1ccccc1 (stereo not given) | 91 |
| CCc1cccc(-n2c(=O)c3cccnc3n2CC(=O)NC2CCCC2)c1 | 13 |
| COc1ccccc1N(C)CCNc1cc(C)nc(Nc2ccccc2)n1 | 13 |
